# Pf growth 48h: P. falciparum growth inhibition at 48 hours (one generation). P. falciparum luciferase growth in erythrocytes, 48 h. Potency, µM (doses to about 28.7 µM), inactives show at the highest dose activity change, negative = inhibition, usual class: inhibitors. hit rate 5.9% among 310,000. AID 504832; active = well fitted inhibition curve with a large enough effect; inconclusive = small, poorly fitted or top-dose-only effect, or another doubt; inactive = no such curve, though single readings can be large or run the other way; note: % is set by controls: 0 for no effect and ±100 for the full control effect
#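 Growth was read as firefly luciferase luminescence after a 48 h, 37 C, 5% CO2 exposure of compounds to reporter-bearing P. falciparum cultures (0.1% parasitemia, 2% hematocrit final) in Albumax-supplemented RPMI 1640.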
# SARS PLP yeast: SARS-CoV PLP inhibition in yeast; S. cerevisiae expressing SARS-CoV PLpro, growth rescue; hit rate 0.19% among 330,000; Potency, µM (doses to about 32.9 µM), for inactives: top-dose activity, positive = growth rescue, most hits filed as activators; note: 0% is about no effect; nearly all actives have a fitted effect of over 55% in size
# NS1 function inh: influenza NS1 inhibition; Potency, µM (titrated, usually from 46.1 µM), for the others: top-dose activity, positive = more growth; hit rate 0.4% among 270,000; note: actives are rising curves; nearly all actives have a fitted effect of over 50% in size
#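 Growth recovery, yeast-based: influenza A NS1 expressed in S. cerevisiae causes slow growth, and suppressors are detected by OD600. The parent strain without NS1 is used as positive control.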
# Pf growth 96h: inhibits malaria parasite growth, 96 h; hit rate 6.9% among 320,000; Potency, µM (top dose mostly 28.7 µM), for the others: at the top dose activity change, negative = inhibition, most hits filed as inhibitors; P. falciparum luciferase reporter growth, 96 h; active = well fitted inhibition curve with a large enough effect; inconclusive = small, poorly fitted or top-dose-only effect, or another doubt; inactive = no such curve, though single readings can be large or run the other way; note: % is set by controls: 0 for no effect and ±100 for the full control effect
#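 Erythrocytes infected with luciferase-expressing P. falciparum were dispensed at 2% hematocrit and 0.05% parasitemia (final), then incubated with compounds 96 hours at 37 C in 5% CO2. Luminescence after detection reagent addition reported growth.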
# Starred values were filed as active, the others as inactive; i = inactive; ? = inconclusive; nt = not tested or not shown. In the library only some 10% were active in any assay of this set; here they are far more common. Unless noted, calls come from the whole dose curve. Potency is the fitted concentration of half-maximal effect.
SMILES,Pf growth 48h,SARS PLP yeast,NS1 function inh,Pf growth 96h
COCCCN=C1NN=C(c2cc(C)n(-c3ccccc3)c2C)CS1,10.4µM*,?,15.0%,8.28µM*
CC[N+](C)(C)c1cccc(O)c1,?,-0.6%,-7.4%,1.65µM*
CCOC(=O)Oc1c(OC)cc(C(=O)O[C@@H]2C[C@@H]3CN4CCc5c([nH]c6cc(OC)ccc56)[C@H]4C[C@@H]3[C@H](C(=O)OC)[C@H]2OC)cc1OC,2.62µM*,nt,nt,2.94µM*
COc1cccc(CN2CCNC(=O)C2CC(=O)NCC2CCOCC2)c1 (stereo unspecified),-1.2%,0.7%,6.8%,?
CN1Cc2cc(C(=O)c3cc(Cl)cc(CSc4ncccn4)c3O)cnc2NC1=O,-17.3%,-9.4%,5.9%,9.28µM*
O=C(Nc1ccccc1N1CCN(C(=O)c2ccccc2)CC1)c1ccccc1Cl,0.0%,-8.2%,-4.9%,?
CC1(C)CC(=O)C2=C(C1)N(c1ccccc1)C(N)=C(C#N)C2c1cccnc1 (stereo unspecified),?,-8.5%,-8.2%,13.1µM*
O=C(Nc1ccc(Oc2ccccc2)cc1)C1CCN(c2c3c(nc4ncnn24)CCC3)CC1,?,-4.6%,20.5%,26.7%
CC(=O)c1sc(NC(=O)c2ccc(Cn3cc(Br)cn3)o2)nc1C,9.2%,-7.4%,-1.4%,54.3%
Cc1ccc(NC(=O)CSCC(=O)Nc2ccccc2C(=O)NC2CC2)cc1,18.3%,-2.6%,nt,7.0%
CC(=C\C(=O)O)/C(=C\c1cccc2ccccc12)C(=O)O,?,3.0%,-91.5%,11.1%
O=C(Oc1c(Cl)cc(Cl)c2cccnc12)N1CCCCC1,-12.4%,-1.7%,-21.1%,5.22µM*
COc1cc2c(cc1OC)C(=O)C(CC1CCN(Cc3ccccc3)CC1)C2 (stereo unspecified),?,-2.1%,nt,9.53µM*
CC[C@H](C)[C@@H](C(=O)NCCCCCCCCCCC(=O)N1CCN(C(=O)OC(C)(C)C)CC1)n1cc(CCCCN=C(NC(=O)OC(C)(C)C)NC(=O)OC(C)(C)C)nn1,1.17µM*,4.4%,nt,1.85µM*
CS(=O)(=O)NCCOc1ccc(S(=O)(=O)NCCOc2ccccc2)cc1,10.4µM*,0.5%,nt,31.5%
Cc1nc(-c2ccc(F)cc2)c(CC(=O)N(C)CC(=O)Nc2ccccc2Br)s1,13.1µM*,-5.3%,nt,?
O=C(Oc1c(Cl)cc(Cl)c2cccnc12)N1CCOCC1,-14.1%,0.8%,-6.9%,-4.3%
Cc1ccccc1N1C(=O)C(Oc2ccc(Cl)cc2)C1CNC(C)(C)C (stereo unspecified),11.7µM*,-5.1%,-20.4%,47.5%
O=C(CCl)Nc1cc2[nH]c(=O)[nH]c2cc1Br,2.33µM*,3.5%,nt,7.38µM*
CN(C)CCNc1c2c(c(C#N)c3nc4ccccc4n13)CCCC2,?,-11.2%,-11.4%,?
Cc1ccccc1C(=O)NC(=S)N(C)C1CCCCC1,14.7µM*,1.0%,-2.5%,?
c1ccc(Nc2nc(-c3ccccn3)cs2)cc1,6.2%,nt,-178.7%,-47.6%
Cc1ccc(CN2CCC(C(=O)Nc3cccc(-c4cccc(F)c4)c3)CC2)o1,27.5%,-4.1%,-4.7%,4.65µM*
COc1ccc(N2CCN(C(=O)CNC(=O)c3ccccc3Cl)CC2)cc1,-2.8%,-0.8%,4.1%,6.8%
Cc1cccc(Nc2nnc(SCC(=O)c3ccc(O)cc3O)s2)c1,-26.1%,2.8%,-6.9%,?
SMILES,Pf growth 48h,SARS PLP yeast,NS1 function inh,Pf growth 96h
CC(NC(=S)Nc1ccc(Cl)cc1Cl)C(c1cccs1)N1CCCC1 (stereo unspecified),?,-0.7%,11.8%,11.7µM*
CCN(CCn1cccn1)Cc1cn[nH]c1-c1ccc(-c2ccccc2)cc1,2.94µM*,-1.8%,4.0%,-1.6%
Nc1c(C(=O)Nc2cccc(F)c2)nnn1-c1cccc(C(F)(F)F)c1,156.2%,1.2%,nt,?
CCOc1ccc(-n2cc(C(=O)N3CCC(C)CC3)c3cc(OC)c(OC)cc3c2=O)cc1,9.28µM*,-10.3%,-18.0%,77.0%
S=C1Nc2ccccc2Sc2ccc(Cl)cc21,?,17.4%,9.8%,?
OCc1ccccc1,5.36µM*,nt,nt,6.01µM*
Cc1cc(C2=NNC(=NCCc3ccccc3)SC2)c(C)n1-c1c(C)n(C)n(-c2ccccc2)c1=O,6.57µM*,0.3%,7.9%,?
CC(c1ccccc1)n1c(-c2cccs2)nc2c(c(=O)c3ccccc3n2C)c1=O (stereo unspecified),9.28µM*,-1.7%,0.7%,-4.8%
COC(=O)c1c(-c2ccccc2)csc1NC(=O)c1c(-c2ccccc2)noc1C,13.1µM*,-0.8%,16.8%,?
Cc1cccc(C)c1NCC(=O)N1CCN(Cc2ccccc2)CC1,-13.3%,-0.7%,1.2%,-12.0%
Cc1ccc(C(=O)N/C(=C/c2ccc(N(C)C)cc2)C(=O)NCC2CCCO2)cc1 (stereo unspecified),11.9%,1.4%,-10.8%,0.0%
CC(Oc1ccc([N+](=O)[O-])cc1)C(=O)NCC1CCCO1 (stereo unspecified),11.0%,-0.4%,19.6%,-16.7%
CCCNc1c(NC(=O)COc2ccc(Cl)cc2)c(=O)oc2ccccc12,0.0657µM*,1.4%,6.1%,?
Cc1ccc2nc(NC(=O)C3CCN(c4ncnc5sc(C)c(C)c45)CC3)sc2c1,-5.0%,-1.9%,5.8%,?
Cc1ccc(S(=O)(=O)Cn2nnnc2C(C(C)C)N2CCN(Cc3ccco3)CC2)cc1 (stereo unspecified),10.4µM*,1.6%,-12.6%,10.3%
Cc1ccc(NC(=O)C2CCN(S(=O)(=O)c3cccnc3)CC2)cc1C,-2.6%,-1.4%,0.7%,?
CCN(CC(=O)Nc1ccccc1C(F)(F)F)C(=O)Cc1sc(C)nc1-c1ccc(F)cc1,14.7µM*,3.1%,nt,?
CCOC(=O)c1c(C)oc2c1c(C=NCCO)c(O)c1ccccc12,?,-1.3%,-12.4%,13.1µM*
CCN(CC(=O)NCc1cccs1)C(=O)c1ccc(-c2ccc(F)cc2)o1,nt,0.1%,nt,nt
O=c1ccc2[n+]([O-])c3ccc(O)cc3oc-2c1,1.85µM*,-5.6%,-50.9%,4.65µM*
CCOC(=O)N1CCN(C(=O)CNC(=O)c2ccc(Cl)cc2Cl)CC1,?,9.8%,nt,?
COc1ccc(-c2[nH]ncc2/C=N\NC(=O)c2ccc(Br)o2)cc1OC,18.6%,-1.9%,-16.8%,4.3%
CCOC(=O)N1CCC(C(=O)NNC(=O)c2ccc(Cl)cc2Cl)CC1,17.4%,-0.4%,7.8%,10.4µM*
c1ccc2c(CN3CCCCCC3)c[nH]c2c1,45.3%,-2.0%,-36.5%,-18.3%

# High-throughput results (PubChem)
